We go through one compound from PubChem BioAssay AID2284100 (EPA ToxCast).

Activity calls are given as the source filed them. How the source made its calls: active means hit-call score of the fitted dose curve at least 0.9, where 1 is the maximum; inactive means score below 0.9.

The term AC50 denotes the midpoint of the concentration-response curve, whichever way the signal moves.

In the assay the target is human KDR (VEGFR2) Receptor Tyrosine Kinase, KDR (gene 3791) (UniProt P35968). The assay is described as follows: ERF_FR_ENZ_hKDR: Eurofins (ERF) Enzymatic Radiometric [Km ATP] KinaseProfiler LeadHunter Assay for human KDR (VEGFR2) Receptor Tyrosine Kinase. Here is the method: ERF_FR_ENZ_hKDR is a biochemical, single-readout assay that uses extracted gene-proteins in a cell-free assay. Measurements were taken 1 hour after chemical dosing in a 96-well plate. See KDR (VEGFR2) Human RTK Kinase Enzymatic LANCE Assay [Km ATP], Cerep.ERF_FR_ENZ_hKDR is an assay component calculated from the ERF_FR_ENZ_hKDR assay. It is designed to measure enzyme activity using a type of enzyme reporter as detected by fluorescence intensity with LANCE technology.Data from the assay component ERF_FR_ENZ_hKDR was analyzed at the assay endpoint, ERF_FR_ENZ_hKDR, in the positive analysis fitting direction relative to DMSO as the negative control and baseline of activity. Using a type of enzyme reporter, loss-of-signal activity can be used to understand changes in enzymatic activity as they relate to gene KDR. To generalize the intended target to other relatable targets, this assay endpoint is annotated to the kinase intended target family, where the subfamily is receptor tyrosine kinase.
Chain of human KDR (VEGFR2) Receptor Tyrosine Kinase, KDR (gene 3791) (P35968 whole entry, looked up): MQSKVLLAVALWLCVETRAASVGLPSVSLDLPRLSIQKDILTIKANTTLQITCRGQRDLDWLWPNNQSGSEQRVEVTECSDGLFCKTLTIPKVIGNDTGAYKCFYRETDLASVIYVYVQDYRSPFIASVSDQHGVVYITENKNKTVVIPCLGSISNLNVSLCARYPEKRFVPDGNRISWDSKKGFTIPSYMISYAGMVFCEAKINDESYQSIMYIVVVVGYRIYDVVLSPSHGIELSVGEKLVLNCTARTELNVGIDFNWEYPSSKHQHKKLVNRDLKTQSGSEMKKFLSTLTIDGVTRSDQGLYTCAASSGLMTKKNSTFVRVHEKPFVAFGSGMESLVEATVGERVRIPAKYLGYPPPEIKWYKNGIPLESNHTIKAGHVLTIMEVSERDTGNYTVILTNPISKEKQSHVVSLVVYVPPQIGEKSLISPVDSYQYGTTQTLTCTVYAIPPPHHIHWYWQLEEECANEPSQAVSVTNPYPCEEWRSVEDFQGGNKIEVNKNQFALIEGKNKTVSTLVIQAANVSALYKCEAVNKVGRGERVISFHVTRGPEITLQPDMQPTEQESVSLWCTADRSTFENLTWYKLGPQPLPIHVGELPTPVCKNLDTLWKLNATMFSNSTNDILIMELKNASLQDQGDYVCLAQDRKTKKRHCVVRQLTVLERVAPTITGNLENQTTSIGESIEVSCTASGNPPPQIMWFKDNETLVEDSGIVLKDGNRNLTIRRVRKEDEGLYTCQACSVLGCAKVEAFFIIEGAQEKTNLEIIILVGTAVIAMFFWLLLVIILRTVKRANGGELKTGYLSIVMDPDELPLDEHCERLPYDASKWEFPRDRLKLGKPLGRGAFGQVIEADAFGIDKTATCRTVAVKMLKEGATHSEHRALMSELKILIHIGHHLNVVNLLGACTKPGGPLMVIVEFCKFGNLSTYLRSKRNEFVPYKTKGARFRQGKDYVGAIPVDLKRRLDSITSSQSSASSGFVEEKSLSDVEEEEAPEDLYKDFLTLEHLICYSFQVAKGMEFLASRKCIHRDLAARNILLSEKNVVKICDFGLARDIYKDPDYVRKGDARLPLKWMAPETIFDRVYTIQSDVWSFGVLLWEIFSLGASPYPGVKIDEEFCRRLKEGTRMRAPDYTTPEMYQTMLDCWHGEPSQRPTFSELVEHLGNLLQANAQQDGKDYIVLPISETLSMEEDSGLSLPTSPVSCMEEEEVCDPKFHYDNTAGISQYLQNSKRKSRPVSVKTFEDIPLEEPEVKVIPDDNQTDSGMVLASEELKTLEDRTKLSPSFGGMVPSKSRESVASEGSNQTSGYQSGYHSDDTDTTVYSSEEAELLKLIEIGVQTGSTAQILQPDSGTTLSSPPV
KDR (h) is incubated with 8 mM MOPS pH 7.0, 0.2 mM EDTA, 0.33 mg/mL myelin basic protein, 10 mM MgAcetate and [gamma-33P]-ATP (specific activity and concentration as required). The reaction is initiated by the addition of the Mg/ATP mix. After incubation for 40 minutes at room temperature, the reaction is stopped by the addition of phosphoric acid to a concentration of 0.5%. […]
With `O=C(/C=C/c1ccc(O)cc1)CC(=O)/C=C/c1ccc(O)cc1`, the AC50 is 2.39 µM (active).
